The record followed here is the supplement of paper PMC4206461.

Unmarked numbers belong to inactive results.

The test deals with Pseudomonas aeruginosa PA14 dppBCDF deletion mutant. Description: respiration area under curve with compound as sole nitrogen source, 24 h (OmniLog AUC (arbitrary units)); higher = more respiration / better utilisation as nitrogen source, active = 2000 or more; extreme values may be limits of the assay. The method, then: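 Biolog Phenotype MicroArray plates PM6-PM8: each di/tripeptide is the sole nitrogen source. Tetrazolium reduction was read in the OmniLog every 15 min for 24 h at 37°C and summarised as area under the respiration curve (arbitrary units). Values below 2000 count as no respiration. Strain is the dipeptide ABC transporter deletion mutant.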
On to `C[C@H](N)C(=O)N[C@@H](Cc1ccccc1)C(=O)O` (plate: PM6), for which the “respiration area under curve” value is 5070 (active). With `CC(C)C[C@H](NC(=O)[C@@H](N)Cc1ccc(O)cc1)C(=O)O` (plate: PM7) the figure was 5310 (active); with `N[C@@H](Cc1c[nH]c2ccccc12)C(=O)NCC(=O)O` (plate: PM7), 6.75. Take `N[C@@H](CO)C(=O)N1CCC[C@H]1C(=O)O` (plate: PM7): the “respiration area under curve” value was 0. The figure for `CSCC[C@H](NC(=O)[C@@H](N)CCCN=C(N)N)C(=O)O` (plate: PM6) is 9400 (active).

Consider `N[C@@H](Cc1c[nH]c2ccccc12)C(=O)N[C@@H](Cc1ccc(O)cc1)C(=O)O` (plate: PM7), for which the “respiration area under curve” value was 236. The figure for `C[C@H](N)C(=O)N[C@@H](CO)C(=O)O` (plate: PM6) is 6740 (active); for `CC(C)[C@H](N)C(=O)NCC(=O)O` (plate: PM7) it is 47.8. The figure for `CSCC[C@H](N)C(=O)N[C@@H](CC(C)C)C(=O)O` (plate: PM7) is 247. The figure for `N[C@@H](Cc1ccc(O)cc1)C(=O)N[C@@H](Cc1ccccc1)C(=O)O` (plate: PM7) is 3450 (active); for `CC(C)[C@H](N)C(=O)N[C@H](C(=O)O)C(C)C` (plate: PM7) it is 1580; for `CSCC[C@H](N)C(=O)N[C@@H](Cc1ccccc1)C(=O)O` (plate: PM7) it is 85. In the case of `NC(=O)C[C@H](N)C(=O)N[C@@H](CCC(=O)O)C(=O)O` (plate: PM6), the “respiration area under curve” value is 1590. For the molecule `CC(C)C[C@H](N)C(=O)N1CCC[C@H]1C(=O)O` (plate: PM8), the “respiration area under curve” value was 0. As to `C[C@H](NC(=O)CN)C(=O)O` (plate: PM6), the “respiration area under curve” value is 48.2. With `CSCC[C@H](N)C(=O)N[C@@H](CCC(=O)O)C(=O)O` (plate: PM7) the figure was 0; with `N[C@@H](Cc1ccccc1)C(=O)N[C@@H](CO)C(=O)O` (plate: PM7), 1830; with `CC[C@H](C)[C@H](NC(=O)[C@@H](N)Cc1ccccc1)C(=O)O` (plate: PM7), 6010 (active).

Turning to `C[C@H](NC(=O)[C@@H](N)CCCN=C(N)N)C(=O)O` (plate: PM6), the “respiration area under curve” value was 8890 (active).

For `CC[C@H](C)[C@H](N)C(=O)N[C@@H](CCC(N)=O)C(=O)O` (plate: PM6), the “respiration area under curve” value is 873. With `CC(C)[C@H](NC(=O)[C@@H](N)Cc1ccccc1)C(=O)O` (plate: PM8) the figure was 3510 (active); with `N[C@@H](Cc1ccccc1)C(=O)N[C@@H](Cc1c[nH]c2ccccc12)C(=O)O` (plate: PM7), 85.

As to `CC(C)C[C@H](NC(=O)[C@@H](N)CC(=O)O)C(=O)O` (plate: PM6), the “respiration area under curve” value was 0. `C[C@@H](O)[C@H](N)C(=O)N[C@@H](Cc1ccccc1)C(=O)O` (plate: PM8): the “respiration area under curve” value is 274. Regarding `CC(C)C[C@H](NC(=O)[C@@H](N)CO)C(=O)O` (plate: PM7), the “respiration area under curve” value is 3310 (active). With `C[C@@H](O)[C@H](NC(=O)CN)C(=O)O` (plate: PM6), the “respiration area under curve” value is 15.8. With `CC(C)[C@H](NC(=O)[C@H](C)N)C(=O)O` (plate: PM8), the “respiration area under curve” value was 700. With `CSCC[C@H](N)C(=O)N[C@@H](CCC(N)=O)C(=O)O` (plate: PM7) the figure was 3640 (active); with `CC(C)C[C@H](N)C(=O)N[C@@H](Cc1ccccc1)C(=O)O` (plate: PM6), 3930 (active); with `CC(C)[C@H](N)C(=O)N[C@@H](C)C(=O)O` (plate: PM8), 207.

As to `CSCCC(NC(=O)C(N)CC(C)C)C(=O)O` (stereo not given) (plate: PM6), the “respiration area under curve” value was 686. For the molecule `CC[C@H](C)[C@H](NC(=O)[C@@H]1CCCN1)C(=O)O` (plate: PM8), the “respiration area under curve” value is 1.

In the case of `C[C@H](N)C(=O)N[C@@H](Cc1ccc(O)cc1)C(=O)O` (plate: PM6), the “respiration area under curve” value was 4510 (active). As to `CC(C)[C@H](N)C(=O)N[C@@H](CCCN=C(N)N)C(=O)O` (plate: PM7), the “respiration area under curve” value was 11700 (active). The figure for `O=C(O)CC[C@H](NC(=O)[C@@H]1CCCN1)C(=O)O` (plate: PM8) is 0. The figure for `O=C(O)[C@H](CO)NC(=O)[C@@H]1CCCN1` (plate: PM8) is 1290; for `CC(C)C[C@H](N)C(=O)N[C@@H](CCCN=C(N)N)C(=O)O` (plate: PM6) it is 8540 (active). With `CSCC[C@H](N)C(=O)N1CCC[C@H]1C(=O)O` (plate: PM7) the figure was 0; with `CSCC[C@H](N)C(=O)N[C@H](C(=O)O)C(C)C` (plate: PM7), 1430. In the case of `C[C@H](N)C(=O)N[C@@H](CC(N)=O)C(=O)O` (plate: PM6), the “respiration area under curve” value was 6980 (active).
